About 8,800 targets were measured; listed, in parts, are those with a hit and a random draw of the rest. About 0.5% of all pairs of compound and target were hits.
Columns and labels:
Experiment in all cases: log2 fold change, soluble protein after heating vs DMSO (PISA); higher = thermal stabilisation; K562 lysate, 10 uM; active = over 0.2 and 3.5 SD of the protein, either way, in both replicates (recomputed)
[1] = compound: C#Cc1cccc(Nc2ncnc3cc(OCCOC)c(OCCOC)cc23)c1 [erlotinib]
How it was run: (§1)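 Pellets of K562 cells were dounce-homogenised in PBS pH 7.4 with 1 mM MgCl2, and the crude extract was held at 1 mg/mL protein for a 30 min treatment with 10 μM compound. Aliquots were heated for 3 min over 48°C-58°C and pooled before NP-40 was added to 0.5% at 4°C. The supernatant from 21,000xg for 90 min was quantified by TMTpro 16plex LC-MS/MS with channel sums equalised. Values are reported from duplicates as log-two fold change in thermal stability relative to solvent controls.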

[2] = compound: C/C(=N\NC(=O)C1=CC(=CC=C1)S(=O)(=O)N2CCOCC2)/C3=C(C=CC(=C3)Cl)O
How it was run: as §1

[3] = compound: C1=CC(=CC=C1C2=NC3=C(N2)C=C(C=C3)C(=O)N)OC4=CC=C(C=C4)Cl
How it was run: as §1

[4] = compound: C1=CC2=C(C=CC(=C2)/C=C\3/C(=O)NC(=NCC4=CC=CS4)S3)N=C1
How it was run: as §1

[5] = compound: C1=CC2=NC=CN=C2C=C1/C=C/3\C(=O)NC(=O)S3
How it was run: as §1

[6] = compound: C1=CC=C(C=C1)C2=NC(=C(N2)C3=CC=NC=C3)C4=CC(=C(C=C4)Cl)O
How it was run: as §1

[7] = compound: C1=CC=C2C(=C1)C3=NNC4=CC=CC(=C43)C2=O
How it was run: as §1

[8] = compound: C1CCN(C1)C(=O)NC2=CC=CC(=C2)NC3=NC=C(C(=N3)NCCC4=CN=CN4)Br
How it was run: as §1

[9] = compound: C1CN(CCC1(CC2=CC=C(C=C2)Cl)N)C3=NC=NC4=C3C=CN4
How it was run: as §1

[10] = compound: C1COCCN1CCN2C3=CC=CC=C3N=C2NC(=O)C4=CC(=CC=C4)[N+](=O)[O-] [IRAK-1-4 Inhibitor I]
How it was run: as §1

[11] = compound: C=CC(=O)N1CCC[C@@H](n2nc(-c3ccc(Oc4ccccc4)cc3)c3c(N)ncnc32)C1 [ibrutinib]
How it was run: as §1

[12] = compound: CC(=O)c1cnc2ccc(-c3cc(Cl)c(O)c(Cl)c3)nc2c1N[C@H]1CC[C@H](CN(C)C)CC1
How it was run: as §1

[13] = compound: CC(C)(C)Cn1c(N)nc2ccc(-c3[nH]c(C(C)(C)C)nc3-c3ccc(F)cc3)nc21 [ralimetinib]
How it was run: as §1

[14] = compound: CC(C)(O)CC(=O)NCCn1ccc2ncnc(Nc3ccc(Oc4cccc(C(F)(F)F)c4)c(Cl)c3)c21
How it was run: as §1

[15] = compound: CC(C)C1=C2N=C(C=C(N2N=C1)NCC3=CC=CC=C3)NCCCCCCN
How it was run: as §1

[16] = compound: CC1=C(C(CC(=O)N1)C2=CC=C(C=C2)C(F)(F)F)C(=O)NC3=C(C=C4C(=C3)C=NN4)F
How it was run: as §1

[17] = compound: CC1=C(C2=C(C=C1)C(=O)C3=CC=CC=C3N2CCCN)C
How it was run: as §1

[18] = compound: CC1=C(C=C(C=C1)NC(=O)C2=CC(=CC=C2)C(C)(C)C#N)NC3=CC4=C(C=C3)N=CN(C4=O)C
How it was run: as §1

[19] = compound: CC1=C(C=C(C=C1)NC(=O)C2=CC(=CC=C2)N(C)C)NC(=O)C3=CC=C(C=C3)O
How it was run: as §1

[20] = compound: CC1=CC=C(C=C1)SC2=C3C=C(SC3=CN=C2)C(=O)N
How it was run: as §1

Measured: log2 fold change

RAP1B (UniProt P61224)
Chain of UniProt P61224 (P61224 whole entry, looked up): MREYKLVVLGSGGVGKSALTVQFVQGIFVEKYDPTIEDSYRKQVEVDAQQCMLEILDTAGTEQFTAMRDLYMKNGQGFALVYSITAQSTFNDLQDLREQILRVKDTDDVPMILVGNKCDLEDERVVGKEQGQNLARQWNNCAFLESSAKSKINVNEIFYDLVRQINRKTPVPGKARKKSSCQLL
inactive: [1] -0.017 | [2] -0.085 | [3] 0.024 | [4] 0.016 | [5] -0.031 | [6] 0.006 | [7] -0.014 | [8] -0.033 | [9] -0.004 | [10] 0.014 | [11] -0.024 | [12] -0.005 | [13] 0.051 | [14] -0.03 | [15] -0.014 | [16] -0.01 | [17] 0.004 | [18] 0.008 | [19] -0.017 | [20] -0.008

RABL3 (UniProt Q5HYI8)
Chain of UniProt Q5HYI8 (Q5HYI8 whole entry, looked up): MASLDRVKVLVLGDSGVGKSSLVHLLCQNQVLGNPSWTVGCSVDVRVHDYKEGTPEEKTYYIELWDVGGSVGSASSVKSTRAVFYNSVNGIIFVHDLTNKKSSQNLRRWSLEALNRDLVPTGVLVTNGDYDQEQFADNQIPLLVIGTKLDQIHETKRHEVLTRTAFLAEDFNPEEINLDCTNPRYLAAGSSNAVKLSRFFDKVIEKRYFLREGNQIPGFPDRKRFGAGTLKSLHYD
inactive: [2] -0.019 | [3] -0.025 | [4] 0.011 | [5] 0.008 | [7] -0.041 | [8] 0.015 | [9] 0.017 | [10] 0.48 | [11] 0.017 | [12] 0.014 | [13] 0.153 | [14] -0.05 | [15] -0.047 | [16] 0.021 | [17] -0.043 | [18] 0.003 | [19] -0.141 | [20] 0.014
active: [1] 0.706 | [6] 0.96

RBM8A (UniProt Q9Y5S9)
inactive: [1] -0.061 | [2] 0.035 | [3] -0.002 | [4] 0.069 | [5] -0.042 | [6] 0.029 | [7] 0.093 | [8] 0.086 | [9] -0.076 | [10] -0.059 | [11] -0.001 | [12] -0.016 | [13] -0.011 | [14] 0.057 | [15] -0.038 | [16] -0.004 | [17] 0.066 | [18] -0.101 | [19] 0.035 | [20] 0.027

RFC4 (UniProt P35249)
Chain of UniProt P35249 (P35249 whole entry, looked up): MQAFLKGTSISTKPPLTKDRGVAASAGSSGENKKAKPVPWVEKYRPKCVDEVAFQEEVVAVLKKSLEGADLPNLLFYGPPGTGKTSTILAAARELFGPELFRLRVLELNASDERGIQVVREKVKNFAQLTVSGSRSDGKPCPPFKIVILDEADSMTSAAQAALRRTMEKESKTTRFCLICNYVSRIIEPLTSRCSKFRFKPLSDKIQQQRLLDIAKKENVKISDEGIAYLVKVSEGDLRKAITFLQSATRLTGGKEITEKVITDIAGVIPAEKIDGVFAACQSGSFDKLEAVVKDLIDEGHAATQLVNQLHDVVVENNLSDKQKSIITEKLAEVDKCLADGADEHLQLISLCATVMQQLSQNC
inactive: [1] 0.006 | [2] 0.027 | [3] -0.033 | [4] -0.027 | [5] 0.018 | [6] 0.007 | [7] -0.056 | [8] -0.022 | [9] -0.012 | [10] -0.018 | [11] -0.01 | [12] -0.008 | [13] -0.01 | [14] -0.015 | [15] 0.032 | [16] 0 | [17] 0.026 | [18] -0.001 | [19] 0.002 | [20] 0.019

SDHA (UniProt P31040)
Chain of UniProt P31040 (P31040 whole entry, looked up): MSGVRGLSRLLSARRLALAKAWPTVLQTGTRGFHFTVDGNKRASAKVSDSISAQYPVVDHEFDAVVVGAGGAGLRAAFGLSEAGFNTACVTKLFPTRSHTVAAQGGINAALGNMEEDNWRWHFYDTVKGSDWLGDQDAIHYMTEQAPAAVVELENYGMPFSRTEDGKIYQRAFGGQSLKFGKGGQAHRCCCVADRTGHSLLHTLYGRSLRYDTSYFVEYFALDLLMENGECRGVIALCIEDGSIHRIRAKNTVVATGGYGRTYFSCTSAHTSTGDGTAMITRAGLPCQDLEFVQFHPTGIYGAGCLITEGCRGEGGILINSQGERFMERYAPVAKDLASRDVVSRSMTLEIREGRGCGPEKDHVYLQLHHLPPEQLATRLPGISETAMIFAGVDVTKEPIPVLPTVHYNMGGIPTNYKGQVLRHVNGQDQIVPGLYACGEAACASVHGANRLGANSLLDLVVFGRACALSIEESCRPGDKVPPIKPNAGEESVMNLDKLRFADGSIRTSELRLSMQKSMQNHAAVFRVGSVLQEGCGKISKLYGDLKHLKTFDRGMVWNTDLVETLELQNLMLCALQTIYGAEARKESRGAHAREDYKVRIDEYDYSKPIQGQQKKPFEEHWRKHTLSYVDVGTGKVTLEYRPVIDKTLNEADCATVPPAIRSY
inactive: [1] 0.001 | [2] 0.034 | [3] 0.109 | [4] -0.006 | [5] 0.005 | [6] -0.005 | [7] 0.025 | [8] -0.009 | [9] 0.004 | [10] 0.011 | [11] -0.015 | [12] 0 | [13] 0.043 | [14] 0.049 | [15] -0.01 | [16] 0.004 | [17] 0.008 | [18] 0.014 | [19] -0.015 | [20] 0.002

RSU1 (UniProt Q15404)
Chain of UniProt Q15404 (Q15404 whole entry, looked up): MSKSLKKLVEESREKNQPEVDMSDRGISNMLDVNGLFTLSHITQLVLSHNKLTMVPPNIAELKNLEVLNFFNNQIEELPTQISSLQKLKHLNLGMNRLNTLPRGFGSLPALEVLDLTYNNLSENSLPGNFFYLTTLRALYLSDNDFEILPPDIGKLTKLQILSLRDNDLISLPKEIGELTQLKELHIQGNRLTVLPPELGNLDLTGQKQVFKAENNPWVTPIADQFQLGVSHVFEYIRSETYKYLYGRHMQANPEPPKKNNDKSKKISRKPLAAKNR
inactive: [1] 0.017 | [2] 0.006 | [3] -0.039 | [4] -0.052 | [5] -0.011 | [6] -0.003 | [7] 0.017 | [8] 0.009 | [9] -0.027 | [10] 0 | [11] 0 | [12] 0.005 | [13] -0.005 | [14] -0.02 | [15] 0.005 | [16] 0.019 | [17] -0.022 | [18] -0.017 | [19] -0.027 | [20] -0.012

SERPINI1 (UniProt Q99574)
Chain of UniProt Q99574 (Q99574 whole entry, looked up): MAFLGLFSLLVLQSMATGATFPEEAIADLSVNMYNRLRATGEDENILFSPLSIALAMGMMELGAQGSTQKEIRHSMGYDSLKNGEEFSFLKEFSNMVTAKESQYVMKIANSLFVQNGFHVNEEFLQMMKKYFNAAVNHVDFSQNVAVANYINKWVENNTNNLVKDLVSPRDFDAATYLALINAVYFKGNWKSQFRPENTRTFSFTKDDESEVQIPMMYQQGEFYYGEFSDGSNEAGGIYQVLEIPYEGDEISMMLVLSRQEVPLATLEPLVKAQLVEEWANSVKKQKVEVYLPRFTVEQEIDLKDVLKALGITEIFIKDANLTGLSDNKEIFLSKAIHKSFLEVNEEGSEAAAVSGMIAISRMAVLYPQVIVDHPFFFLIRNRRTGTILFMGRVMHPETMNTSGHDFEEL
inactive: [1] -0.003 | [2] -0.021 | [3] -0.037 | [4] 0.027 | [5] 0.054 | [6] -0.007 | [7] -0.117 | [8] 0.029 | [9] 0.038 | [10] 0.031 | [11] 0.063 | [12] 0.075 | [13] 0.001 | [14] 0.024 | [15] 0.005 | [16] 0.056 | [17] 0.004 | [18] -0.024 | [19] -0.028 | [20] -0.054

RBBP8 isoform 2 (UniProt Q99708)
Chain of UniProt Q99708 (Q99708 whole entry, looked up): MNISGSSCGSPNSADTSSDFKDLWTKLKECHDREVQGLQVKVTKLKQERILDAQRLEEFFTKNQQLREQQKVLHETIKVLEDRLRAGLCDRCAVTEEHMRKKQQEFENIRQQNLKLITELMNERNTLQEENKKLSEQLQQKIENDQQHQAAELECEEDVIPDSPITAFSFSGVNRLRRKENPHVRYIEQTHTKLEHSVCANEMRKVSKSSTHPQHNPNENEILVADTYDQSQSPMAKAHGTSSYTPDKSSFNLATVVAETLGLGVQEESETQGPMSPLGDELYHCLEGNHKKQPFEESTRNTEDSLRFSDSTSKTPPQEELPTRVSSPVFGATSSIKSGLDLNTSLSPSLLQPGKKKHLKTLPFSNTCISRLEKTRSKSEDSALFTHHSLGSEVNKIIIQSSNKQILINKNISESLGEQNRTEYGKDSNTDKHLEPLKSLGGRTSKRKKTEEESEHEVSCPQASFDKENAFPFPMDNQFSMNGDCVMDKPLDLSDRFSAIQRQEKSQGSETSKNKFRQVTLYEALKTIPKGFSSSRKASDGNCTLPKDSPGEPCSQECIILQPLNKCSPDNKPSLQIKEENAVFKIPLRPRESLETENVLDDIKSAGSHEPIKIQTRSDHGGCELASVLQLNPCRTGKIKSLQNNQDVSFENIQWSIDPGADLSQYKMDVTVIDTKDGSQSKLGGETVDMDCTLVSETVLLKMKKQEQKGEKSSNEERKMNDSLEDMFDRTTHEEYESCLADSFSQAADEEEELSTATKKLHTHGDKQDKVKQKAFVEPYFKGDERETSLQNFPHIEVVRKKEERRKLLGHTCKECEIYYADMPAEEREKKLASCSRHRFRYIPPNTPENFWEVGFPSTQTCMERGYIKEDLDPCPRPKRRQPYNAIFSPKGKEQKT
inactive: [1] 0.073 | [2] -0.129 | [3] -0.031 | [4] 0.074 | [6] -0.004 | [7] -0.019 | [8] -0.017 | [9] -0.032 | [10] 0.033 | [11] -0.204 | [12] 0.005 | [13] -0.086 | [14] 0.011 | [15] -0.006 | [16] 0.003 | [17] -0.018 | [18] -0.066 | [19] -0.006 | [20] -0.143
active: [5] 0.295
